Measurements as given in PubChem BioAssay (Tox21).
Unmarked numbers belong to inactive results. Records with an inconclusive call do not appear. A call without a number means that no potency is given here. Calls of active or inactive are those of the source. Unless noted, the call rests on the fitted dose curve; in most records, active means well fitted curve in the direction sought with a large enough effect in the repeat runs; inconclusive means weak or mixed curves; inactive means no such curve, though single readings can be large; an effect the other way counts as inactive or inconclusive.

Legend:
[1] = Caspase-3/7 induction in HepG2 cells by small molecules, qHTS assay (AID 1346978); further: nearly all actives have a fitted effect of over 15% in size
Summary of the method: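 Wild-type HepG2 cells (2,000/well) were settled 5 h at 37 C, 5% CO2, then exposed to compounds in DMSO for 17 h. Caspase-3/7 activity was read by luminescence 30 min after adding Caspase-Glo 3/7 reagent at room temperature.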

[2] = Caspase-3/7 induction in CHO-K1 cells by small molecules, qHTS cell viability counter screen (AID 1346979); further: nearly all actives have a fitted effect of over 35% in size
Summary of the method: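 Viability readout by fluorescence (CellTiter-Fluor) on wild-type CHO-K1 cells exposed for 16hr at 37C and 5% CO2 to compounds delivered in DMSO; reagent incubated 1hr before reading.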

[3] = Caspase-3/7 induction in CHO-K1 cells by small molecules, qHTS assay (AID 1346980); further: nearly all actives have a fitted effect of over 15% in size
Summary of the method: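 Wild-type cells were seeded at 1,500 per well and settled 5 hr at 37 C, 5% CO2, then exposed to DMSO-dissolved compounds for 17 hr. Caspase-Glo 3/7 reagent was added, and luminescence was read after 30min at room temperature.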

[4] = Caspase-3/7 induction in HepG2 cells by small molecules, qHTS cell viability counter screen (AID 1346981); further: series mostly up to about 92 µM; nearly all actives have a fitted effect of over 30% in size
Summary of the method: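 Treatment of HepG2 cells with DMSO-delivered compounds ran 16 hr at 37 C following a 5-hr pre-incubation of 2,000 cells/well. CellTiter-Fluor fluorescence, read after 1 hr, served as the viability measure in a qHTS format.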

[5] = target: Acetylcholinesterase (Homo sapiens) (UniProt P22303); experiment: Acetylcholinesterase (AChE) small molecule antagonists: enzyme-based qHTS assay (AID 1347397; calls by dose curve; further: nearly all actives have a fitted effect of over 55% in size); conditions: Potency: AChE enzyme activity inhibition; outcome: AChE enzyme activity inhibition
Acetylcholinesterase (Homo sapiens), sequence (P22303 whole entry, looked up): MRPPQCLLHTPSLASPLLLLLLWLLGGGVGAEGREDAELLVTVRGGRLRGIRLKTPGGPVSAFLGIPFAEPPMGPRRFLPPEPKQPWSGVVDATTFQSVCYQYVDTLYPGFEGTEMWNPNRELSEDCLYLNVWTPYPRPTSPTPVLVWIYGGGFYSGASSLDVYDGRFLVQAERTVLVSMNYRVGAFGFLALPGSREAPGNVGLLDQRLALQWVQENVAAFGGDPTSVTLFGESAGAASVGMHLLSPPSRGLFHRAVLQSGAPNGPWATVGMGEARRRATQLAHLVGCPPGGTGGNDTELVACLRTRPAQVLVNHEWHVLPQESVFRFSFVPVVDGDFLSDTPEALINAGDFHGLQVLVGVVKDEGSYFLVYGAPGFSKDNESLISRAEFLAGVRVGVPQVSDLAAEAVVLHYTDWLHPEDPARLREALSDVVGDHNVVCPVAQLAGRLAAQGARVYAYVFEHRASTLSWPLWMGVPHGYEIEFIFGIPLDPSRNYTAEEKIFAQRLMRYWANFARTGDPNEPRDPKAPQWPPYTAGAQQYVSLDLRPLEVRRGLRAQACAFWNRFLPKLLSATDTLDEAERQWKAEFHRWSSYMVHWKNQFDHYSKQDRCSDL
Summary of the method: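 Compound or DMSO vehicle was pin-transferred onto recombinant human AChE (50 mU/mL as dispensed) and left 30 min at room temperature. Acetylthiocholine with DTNB then started the reaction, read colorimetrically 10 min later.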

[6] = target: Acetylcholinesterase (Homo sapiens) (UniProt P22303); experiment: Acetylcholinesterase (AChE) small molecule antagonists: fluorescence cell-based qHTS assay (AID 1347398; calls by dose curve; further: nearly all actives have a fitted effect of over 50% in size; further: potency means the concentration at half of the fitted maximal effect); conditions: Potency: AChE activity; outcome: AChE activity
Summary of the method: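 Using neuroblastoma SH-SY5Y cells as the enzyme source, test chemicals are preincubated 30 min at 37 C; AChE-driven acetylthiocholine cleavage is then quantified by thiocholine-dependent Thiolite Green fluorescence after 40 min at room temperature.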

[7] = target: Acetylcholinesterase (Homo sapiens) (UniProt P22303); experiment: Acetylcholinesterase (AChE) small molecule antagonists: enzyme-based qHTS assay with human liver microsomes (AID 1347399; calls by dose curve; further: nearly all actives have a fitted effect of over 60% in size; further: potency means the concentration at half of the fitted maximal effect); conditions: Potency: qHTS inhibition; outcome: qHTS inhibition
Summary of the method: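 Recombinant human AChE (50 mU/mL in the enzyme mix) and human liver microsomes (0.25 mg/mL final) were preincubated with compound and NADPH (0.25 mg/mL final) for 30 min at 37 C. Acetylthiocholine/DTNB was then added; thiocholine was read colorimetrically after 10 min at room temperature.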

[8] = target: Cytochrome P450 2D6 (Homo sapiens) (UniProt P10635); experiment: Cytochrome P450 Family 2 Subfamily D Member 6 (CYP2D6) small molecule antagonists: luciferase reporter qHTS assay (AID 1671196); further: nearly all actives have a fitted effect of over 50% in size; further: potency means the concentration at half of the fitted maximal effect
Cytochrome P450 2D6 (Homo sapiens), sequence (P10635 whole entry, looked up): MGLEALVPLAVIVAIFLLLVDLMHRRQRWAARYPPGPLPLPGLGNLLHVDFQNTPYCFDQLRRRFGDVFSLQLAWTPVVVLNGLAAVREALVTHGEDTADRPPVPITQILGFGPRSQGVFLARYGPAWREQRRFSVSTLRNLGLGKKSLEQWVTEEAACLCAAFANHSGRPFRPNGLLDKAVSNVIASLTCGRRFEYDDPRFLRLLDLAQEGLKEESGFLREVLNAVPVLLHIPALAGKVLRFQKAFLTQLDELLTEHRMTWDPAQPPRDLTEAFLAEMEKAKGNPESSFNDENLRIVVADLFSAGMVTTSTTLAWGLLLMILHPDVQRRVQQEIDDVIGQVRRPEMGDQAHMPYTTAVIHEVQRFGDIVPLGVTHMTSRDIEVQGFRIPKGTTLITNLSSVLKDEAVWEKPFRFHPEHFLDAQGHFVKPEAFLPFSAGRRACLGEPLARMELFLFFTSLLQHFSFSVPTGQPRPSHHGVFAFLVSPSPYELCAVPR
Summary of the method: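 Chemicals tested for interference with CYP2D6 activity; proluciferin substrate, NADPH regeneration, 1 h at room temperature, luminescent detection.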

[9] = target: Cytochrome P450 2C19 (Homo sapiens) (UniProt P33261); experiment: Cytochrome P450 Family 2 Subfamily C Member 19 (CYP2C19) small molecule antagonists: luciferase reporter qHTS assay (AID 1671197); further: nearly all actives have a fitted effect of over 65% in size; further: potency means the concentration at half of the fitted maximal effect
Cytochrome P450 2C19 (Homo sapiens), sequence (P33261 whole entry, looked up): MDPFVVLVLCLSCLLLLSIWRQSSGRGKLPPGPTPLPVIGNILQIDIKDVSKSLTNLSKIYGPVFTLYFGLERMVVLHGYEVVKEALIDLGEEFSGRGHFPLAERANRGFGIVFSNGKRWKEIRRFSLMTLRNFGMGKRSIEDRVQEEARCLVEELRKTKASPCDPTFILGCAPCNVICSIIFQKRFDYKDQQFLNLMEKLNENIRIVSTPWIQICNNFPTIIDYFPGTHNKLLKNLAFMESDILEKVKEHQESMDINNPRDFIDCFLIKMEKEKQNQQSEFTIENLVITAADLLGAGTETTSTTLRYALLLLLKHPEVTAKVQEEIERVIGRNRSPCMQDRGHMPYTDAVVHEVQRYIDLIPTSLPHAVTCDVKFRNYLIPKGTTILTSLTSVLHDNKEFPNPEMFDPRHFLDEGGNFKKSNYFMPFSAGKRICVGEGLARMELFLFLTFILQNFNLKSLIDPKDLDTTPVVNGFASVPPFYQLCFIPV
Summary of the method: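 Compounds were tested on CYP2C19 activity via proluciferin conversion to luciferin. The 37C, 1 h reaction followed NADPH addition; detection reagent stopped it.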

[10] = target: Cytochrome P450 1A2 (Homo sapiens) (UniProt P05177); experiment: Cytochrome P450 Family 1 Subfamily A Member 2 (CYP1A2) small molecule antagonists: luciferase reporter qHTS assay (AID 1671199); further: nearly all actives have a fitted effect of over 50% in size; further: potency means the concentration at half of the fitted maximal effect
Cytochrome P450 1A2 (Homo sapiens), sequence (P05177 whole entry, looked up): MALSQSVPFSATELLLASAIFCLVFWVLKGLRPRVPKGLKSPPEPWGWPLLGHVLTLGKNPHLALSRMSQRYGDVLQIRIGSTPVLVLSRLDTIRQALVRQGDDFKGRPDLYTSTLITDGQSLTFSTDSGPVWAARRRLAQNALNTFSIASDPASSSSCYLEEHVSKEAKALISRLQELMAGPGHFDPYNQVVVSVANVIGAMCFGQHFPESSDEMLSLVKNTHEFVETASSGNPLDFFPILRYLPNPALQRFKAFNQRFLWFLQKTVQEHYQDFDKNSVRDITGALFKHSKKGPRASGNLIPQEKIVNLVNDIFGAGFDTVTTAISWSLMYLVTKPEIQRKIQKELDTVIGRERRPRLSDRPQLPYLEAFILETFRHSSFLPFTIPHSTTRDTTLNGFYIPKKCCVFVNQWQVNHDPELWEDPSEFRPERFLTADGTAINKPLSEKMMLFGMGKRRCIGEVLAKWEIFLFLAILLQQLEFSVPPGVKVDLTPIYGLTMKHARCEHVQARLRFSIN
Summary of the method: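 Read-out is luminescence from luciferin detection reagent (20 min) proportional to CYP1A2 activity; compounds in DMSO preincubated 10 min with enzyme and proluciferin substrate, then NADPH regeneration solution, 1 h, room temperature.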

[11] = target: Voltage-gated inwardly rectifying potassium channel KCNH2 (Homo sapiens) (UniProt Q12809); experiment: Human Ether-a-go-go-Related Gene (hERG) channel small molecule antagonists: fluorescence cell-based qHTS assay (AID 1671200);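 further: hERG-expressing U2OS cells given a thallium stimulus after FluxOR II dye loading; series mostly up to about 77 µM; nearly all actives have a fitted effect of over 50% in size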
Voltage-gated inwardly rectifying potassium channel KCNH2 (Homo sapiens), sequence (Q12809 whole entry, looked up): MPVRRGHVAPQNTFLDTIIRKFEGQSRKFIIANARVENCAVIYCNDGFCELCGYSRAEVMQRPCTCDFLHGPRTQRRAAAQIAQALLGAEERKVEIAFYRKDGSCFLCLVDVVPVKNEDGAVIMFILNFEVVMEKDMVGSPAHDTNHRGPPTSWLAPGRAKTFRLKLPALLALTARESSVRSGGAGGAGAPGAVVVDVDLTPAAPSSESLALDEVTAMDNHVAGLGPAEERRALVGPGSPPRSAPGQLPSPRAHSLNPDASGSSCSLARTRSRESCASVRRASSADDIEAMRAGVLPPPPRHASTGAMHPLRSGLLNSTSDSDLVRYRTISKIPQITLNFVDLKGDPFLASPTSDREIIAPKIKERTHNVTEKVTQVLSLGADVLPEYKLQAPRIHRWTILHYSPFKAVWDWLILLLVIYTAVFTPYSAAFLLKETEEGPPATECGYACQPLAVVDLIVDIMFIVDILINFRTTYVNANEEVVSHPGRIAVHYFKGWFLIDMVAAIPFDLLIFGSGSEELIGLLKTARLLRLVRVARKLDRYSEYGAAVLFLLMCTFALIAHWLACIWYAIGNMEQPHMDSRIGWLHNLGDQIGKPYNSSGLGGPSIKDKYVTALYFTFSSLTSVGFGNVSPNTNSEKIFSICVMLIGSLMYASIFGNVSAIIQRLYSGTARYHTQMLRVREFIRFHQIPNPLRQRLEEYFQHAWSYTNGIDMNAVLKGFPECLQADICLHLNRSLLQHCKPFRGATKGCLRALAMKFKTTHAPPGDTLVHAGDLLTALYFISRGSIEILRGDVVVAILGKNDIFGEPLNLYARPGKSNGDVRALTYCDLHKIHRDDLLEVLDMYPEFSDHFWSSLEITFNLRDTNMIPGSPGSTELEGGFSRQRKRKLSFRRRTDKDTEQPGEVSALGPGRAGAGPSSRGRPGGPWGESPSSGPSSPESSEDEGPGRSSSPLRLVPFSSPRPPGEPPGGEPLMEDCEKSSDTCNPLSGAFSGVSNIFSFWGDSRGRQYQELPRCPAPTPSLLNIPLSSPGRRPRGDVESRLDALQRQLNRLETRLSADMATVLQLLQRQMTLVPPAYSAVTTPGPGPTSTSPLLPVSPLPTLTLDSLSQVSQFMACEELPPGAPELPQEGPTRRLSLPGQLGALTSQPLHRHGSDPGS
Summary of the method: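 Thallium served as the potassium surrogate; its influx into dye-loaded U2OS cells carrying the channel was measured by fluorescence over 2 min.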

[12] = target: Cytochrome P450 3A4 (Homo sapiens) (UniProt P08684); experiment: Cytochrome P450 Family 3 Subfamily A Member 4 (CYP3A4) small molecule antagonists: luciferase reporter qHTS assay (AID 1671201); further: nearly all actives have a fitted effect of over 50% in size; further: potency means the concentration at half of the fitted maximal effect
Cytochrome P450 3A4 (Homo sapiens), sequence (P08684 whole entry, looked up): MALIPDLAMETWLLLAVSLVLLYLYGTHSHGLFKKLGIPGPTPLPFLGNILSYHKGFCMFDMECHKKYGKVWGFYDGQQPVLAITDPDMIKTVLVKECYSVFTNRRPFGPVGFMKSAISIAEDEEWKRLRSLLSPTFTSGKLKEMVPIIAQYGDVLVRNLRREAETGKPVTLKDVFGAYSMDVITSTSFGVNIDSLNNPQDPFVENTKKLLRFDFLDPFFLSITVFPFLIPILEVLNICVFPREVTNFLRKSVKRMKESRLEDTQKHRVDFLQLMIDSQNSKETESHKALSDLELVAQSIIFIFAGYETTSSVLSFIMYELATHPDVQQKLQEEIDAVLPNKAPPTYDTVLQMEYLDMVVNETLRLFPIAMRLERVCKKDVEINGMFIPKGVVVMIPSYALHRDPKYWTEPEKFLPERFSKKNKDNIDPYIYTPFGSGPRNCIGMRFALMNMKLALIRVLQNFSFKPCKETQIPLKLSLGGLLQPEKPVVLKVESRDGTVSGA
Summary of the method: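 Relative luminescence units after 20 min with luciferin detection reagent served as read-out. Beforehand, CYP3A4 turned over a proluciferin substrate for 1 h at room temperature with NADPH regeneration, following 10 min compound preincubation.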

[13] = target: Nuclear receptor subfamily 1 group I member 2 (Homo sapiens) (UniProt O75469); experiment: Human pregnane X receptor (PXR) small molecule agonists, qHTS assay (AID 1346982); further: nearly all actives have a fitted effect of over 35% in size; further: potency means the concentration at half of the fitted maximal effect
Nuclear receptor subfamily 1 group I member 2 (Homo sapiens), sequence (O75469 whole entry, looked up): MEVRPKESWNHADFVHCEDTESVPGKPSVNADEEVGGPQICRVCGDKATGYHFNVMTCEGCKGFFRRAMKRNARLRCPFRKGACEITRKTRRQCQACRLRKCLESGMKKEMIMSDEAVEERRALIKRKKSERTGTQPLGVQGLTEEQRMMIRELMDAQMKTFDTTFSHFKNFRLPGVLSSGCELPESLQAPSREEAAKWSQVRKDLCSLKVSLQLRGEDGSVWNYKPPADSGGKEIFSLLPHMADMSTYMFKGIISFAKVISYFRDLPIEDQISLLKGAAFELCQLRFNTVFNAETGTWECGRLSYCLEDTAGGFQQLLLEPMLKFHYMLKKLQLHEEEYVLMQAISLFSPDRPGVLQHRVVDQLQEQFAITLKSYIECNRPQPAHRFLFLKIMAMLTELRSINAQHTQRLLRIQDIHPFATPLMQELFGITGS
Summary of the method: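 Stable HepG2 line reporting PXR-mediated CYP3A4 expression via luciferase. Treatment: 24 hr with compounds in DMSO at 37 C. Detection: ONE-Glo luminescence.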

[14] = target: Acetylcholinesterase (Homo sapiens) (UniProt P22303); experiment: Acetylcholinesterase (AChE) small molecule antagonists: colormetric cell-based qHTS assay (AID 1347395; calls by dose curve; further: nearly all actives have a fitted effect of over 30% in size; further: potency means the concentration at half of the fitted maximal effect)
Summary of the method: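 Homogeneous whole-cell format. SH-SY5Y cells seeded overnight, dosed with compound (30 min, 37 C, 5% CO2), then given DTNB/acetylthiocholine cocktail for 90 min at 37 C; colorimetric signal.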

[15] = target: Cytochrome P450 2C9 (Homo sapiens) (UniProt P11712); experiment: Cytochrome P450 Family 2 Subfamily C Member 9 (CYP2C9) small molecule antagonists: luciferase reporter qHTS assay (AID 1671198); further: nearly all actives have a fitted effect of over 50% in size; further: potency means the concentration at half of the fitted maximal effect
Cytochrome P450 2C9 (Homo sapiens), sequence (P11712 whole entry, looked up): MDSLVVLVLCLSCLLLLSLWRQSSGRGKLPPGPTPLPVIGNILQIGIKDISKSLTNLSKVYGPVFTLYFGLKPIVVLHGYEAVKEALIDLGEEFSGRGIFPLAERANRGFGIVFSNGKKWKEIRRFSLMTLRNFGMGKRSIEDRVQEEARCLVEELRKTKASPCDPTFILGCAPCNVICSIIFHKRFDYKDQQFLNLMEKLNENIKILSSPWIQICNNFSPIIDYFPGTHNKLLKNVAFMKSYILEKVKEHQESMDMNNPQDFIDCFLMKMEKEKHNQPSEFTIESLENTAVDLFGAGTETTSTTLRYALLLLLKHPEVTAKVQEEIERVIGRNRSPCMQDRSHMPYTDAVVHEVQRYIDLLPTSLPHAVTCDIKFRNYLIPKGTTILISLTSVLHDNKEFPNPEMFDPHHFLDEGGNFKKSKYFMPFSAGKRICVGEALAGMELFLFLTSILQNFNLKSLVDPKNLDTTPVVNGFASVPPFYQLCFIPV
Summary of the method: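 CYP2C9 activity was measured with a P450-Glo proluciferin substrate. Enzyme–substrate mix was held with compound for 10 min at room temperature, then NADPH regeneration solution was added for 1 h at 37C. Luciferin product was read as luminescence.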

| SMILES | outcome [1] | Potency [2] | outcome [3] | Potency [4] | Potency [5] | Potency [6] | Potency [7] | Potency [8] | Potency [9] | Potency [10] | Potency [11] | Potency [12] | Potency [13] | Potency [14] | Potency [15] |
| --- | --- | --- | --- | --- | --- | --- | --- | --- | --- | --- | --- | --- | --- | --- | --- |
| CCN(CCO)CCO | inactive | inactive | inactive | inactive | inactive | inactive | inactive | inactive | inactive | inactive | inactive | inactive | – | – | – |
| CN(C)CCN(C)C | inactive | inactive | – | inactive | inactive | inactive | inactive | inactive | inactive | – | inactive | inactive | inactive | inactive | inactive |
| O=c1[nH]c2ccccc2n1C1CCNCC1 | inactive | inactive | inactive | inactive | inactive | inactive | inactive | 30.9 µM (active) | – | – | inactive | inactive | – | inactive | – |
| CCNP(=S)(OC)O/C(C)=C/C(=O)OC(C)C (stereo not given) | inactive | inactive | inactive | inactive | – | inactive | inactive | 31.7 µM (active) | 0.0894 µM (active) | 2.52 µM (active) | – | 1.26 µM (active) | – | – | 0.633 µM (active) |
| CCOC(=O)N(C)N=O | inactive | inactive | inactive | inactive | inactive | inactive | inactive | inactive | inactive | – | inactive | inactive | – | – | inactive |
| Clc1nc(Cl)nc(Nc2ccccc2Cl)n1 | inactive | inactive | inactive | inactive | inactive | inactive | inactive | inactive | 79.6 µM (active) | – | inactive | inactive | – | inactive | – |
| CCOC(=O)COc1ccc(Cl)cc1Cl | inactive | inactive | inactive | inactive | – | inactive | inactive | inactive | 22.4 µM (active) | 31.7 µM (active) | inactive | inactive | – | – | – |
| CCC(C)(C#N)N=NC(C)(C#N)CC (stereo not given) | inactive | inactive | inactive | inactive | inactive | inactive | inactive | inactive | – | inactive | inactive | inactive | – | inactive | inactive |
| O=C(Cl)CCl | inactive | inactive | inactive | inactive | inactive | inactive | inactive | 71.4 µM (active) | – | – | inactive | inactive | – | inactive | inactive |
| CC[C@H](N)c1ccccc1 | inactive | inactive | inactive | inactive | inactive | inactive | inactive | 35.6 µM (active) | 63.3 µM (active) | – | inactive | 31.7 µM (active) | – | inactive | – |
| CCNc1nc(NCC)nc(SC)n1 | inactive | inactive | inactive | inactive | inactive | inactive | inactive | inactive | – | – | – | inactive | – | inactive | inactive |
| CS(=O)(=O)Cl | inactive | inactive | inactive | inactive | – | inactive | inactive | – | inactive | – | inactive | inactive | – | inactive | inactive |
| C=CCC1(C(C)CC)C(=O)NC(=O)NC1=O (stereo not given) | inactive | inactive | inactive | inactive | inactive | – | inactive | inactive | – | 21.9 µM (active) | inactive | – | – | – | – |
| COc1cccc(C=O)c1 | inactive | inactive | – | inactive | inactive | inactive | inactive | inactive | inactive | – | inactive | inactive | inactive | inactive | inactive |
| COc1cc(CC(C)N)cc(OC)c1OC (stereo not given) | inactive | inactive | inactive | inactive | inactive | inactive | inactive | – | inactive | 43.2 µM (active) | inactive | inactive | – | – | inactive |
| O=C(O)c1c(Cl)ccc2cc(Cl)cnc12 | inactive | inactive | inactive | inactive | inactive | inactive | inactive | inactive | – | – | inactive | inactive | – | inactive | 79.6 µM (active) |
| CON(C)C(=O)Nc1ccc(Br)cc1 | inactive | inactive | inactive | inactive | – | inactive | inactive | inactive | 35.6 µM (active) | 5.64 µM (active) | inactive | inactive | – | inactive | – |
| N#CN=C1SCCN1Cc1ccc(Cl)nc1 | inactive | inactive | inactive | inactive | inactive | inactive | inactive | 39.9 µM (active) | inactive | – | – | inactive | – | 35.6 µM (active) | – |
| CNC(=O)O/N=C(/CSC)C(C)(C)C | inactive | inactive | inactive | inactive | – | 0.142 µM (active) | 11.2 µM (active) | inactive | 20 µM (active) | – | inactive | inactive | – | 1.59 µM (active) | inactive |
| CCOC1Oc2ccc(OS(C)(=O)=O)cc2C1(C)C (stereo not given) | inactive | inactive | – | inactive | inactive | inactive | inactive | 35.3 µM (active) | 3.96 µM (active) | 35.3 µM (active) | – | inactive | 21.5 µM (active) | inactive | 22.3 µM (active) |
